# Assay outcomes as filed in PubChem.
# HIV RNase H inh-1: blocks HIV-1 RNase H cleavage of RNA/DNA duplex. RT-RNase H RNA/DNA duplex cleavage, fluorescence. 65,000 tested, 1.9% active. inhibition, % at 10 µM; in the data active = inhibition above about 50%
# RmlCD inh mix: inhibitors of RmlC and RmlD coupled enzymes; RmlC/RmlD coupled enzyme inhibition, 384-well mixture HTS; inhibition, % at 5.5 µM; 110,000 tested, 0.39% active; AID 1532; in the data active = inhibition above about 30%, passing the limit was not always enough
# HIV RNase H inh-2: confirmation of HIV-1 reverse transcriptase RNase H inhibitors; shares compounds with HIV RNase H inh-1; 1,000 tested, 39% active; Recombinant RT RNase H, fluorescent RNA/DNA duplex cleavage; AID 651; inhibition, % at 10 µM; in the data active = inhibition above about 48%
# RmlCD artifact: RmlC/RmlD fluorescence artifact, counter-screen. RmlC/RmlD assay fluorescence artifact counter-screen. shares compounds with RmlCD inh mix. calls only. 360 tested, 96% active; call rule not given here;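 note: compound alone with no enzyme and no substrates present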
# An asterisk follows results filed as active; i = inactive; / = no result shown; + = active, no number. Many of the other results were omitted from the sample, so hits are more common in it than they were.
SMILES,HIV RNase H inh-1,RmlCD inh mix,RmlCD artifact,others
CCc1c(C)c2cc(Cl)c(O)c(CN(C)C)c2oc1=O,1,82*,+,
COc1ccc2oc(=O)c(C(=O)n3ccc(C)n3)cc2c1,/,111*,+,
CCC1CCCCN1S(=O)(=O)c1ccc(C(=O)Nc2nnc(-c3cccs3)o2)cc1 (stereo not given),32,/,/,
CCOc1ccc(Nc2oc(-c3cccc(Cl)c3)nc2C#N)cc1,/,36*,+,
CCOC(=O)c1c(NC(=O)CSc2nc3ccccc3o2)sc(C)c1C,/,9,/,
COCCCn1cnc2oc3nc4ccccc4nc3c2c1=O,-18,50*,+,
Nc1ccc(-c2nc3ccc(-c4nc5ccccc5o4)cc3[nH]2)cc1,73*,+,+,HIV RNase H inh-2=40
COc1ccc(CN2C(=O)NC3(CCCCCC3)C2=O)cc1F,-10,-4,/,
O=c1c2ccccc2[se]n1-c1ccccc1,94*,57*,+,HIV RNase H inh-2=67*
CC(C)(C)NC(=O)COC(=O)c1cc(F)c(F)cc1Cl,/,-4,/,
O=C(O)c1cc(-c2ccco2)nc2ccccc12,81*,54*,+,HIV RNase H inh-2=31
CCCc1cc(=O)n2c([nH]c3ccccc32)c1C#N,/,39*,+,
COc1ccc(C#Cc2c(-c3ccc(OC)cc3)oc3ccc(-c4ccc(OC)cc4)cc23)cc1,/,+,+,
Cc1cccc(OCC(=O)NC(=S)Nc2ccc(S(=O)(=O)NC3CCCCC3)cc2)c1,/,-49,/,
COc1ccc(OC)c(C(O)c2coc3ccc(O)c(CN4CCOCC4)c23)c1 (stereo not given),9,3,/,
O=C(NC1CC1)C1=C[C@@H](C2CC2)C[C@@H](OCc2ccc(CO)cc2)O1,/,-12,/,
Nc1nc(-c2ccco2)c(-c2ccco2)s1,-6,-14,/,
CCOc1ccccc1C(=O)N(Cc1ccccc1)Cc1cc2cc3c(cc2[nH]c1=O)OCCO3,/,0,/,
CCN(CC)CCNC1=CC(=O)OC12CCCCC2,/,-14,/,
CCCC(=O)Nc1ccccc1NC(=O)CN(C)S(=O)(=O)c1ccccc1,-10,-14,/,
O=C(Nc1ccc2c(c1)OCO2)C1(S(=O)(=O)c2ccc(Cl)cc2)CC1,-1,-8,/,
CCC(=O)n1nc(-c2ccc(Cl)cc2)nc1NCc1ccccc1,/,8,/,
COc1cc2[nH]c(=O)n(CCCCCC(=O)N3CCN(c4ccccc4)CC3)c(=O)c2cc1OC,/,13,/,
CCOC(=O)c1ccc(COC(=O)c2ccc(-c3nnc(-c4ccccc4)o3)cc2)o1,10,-180,/,
Cc1ccccc1NC(=O)CSc1nnc(-c2ccco2)c(-c2ccco2)n1,/,-37,/,
SMILES,HIV RNase H inh-1,RmlCD inh mix,RmlCD artifact,others
CCOC(=O)CCc1c(C)nc(SCCN2CCCC2)c(C#N)c1C,4,-11,/,
COC(=O)Oc1ccc(/C=N/NC(=O)CSCc2ccccc2Br)cc1OC,/,-10,/,
CCCn1c(SCCc2ccccc2)nc2c1c(=O)[nH]c(=O)n2C,7,20,/,
Cc1ccc(C)c(NC(=S)c2ccccn2)c1,/,2,/,
CCOC(=O)c1sc(=S)n(-c2ccccc2)c1N,/,-5,/,
COc1ccc(S(=O)(=O)N2CC3C4C=CC(C4)C3C2)cc1 (stereo not given),-2,6,/,
CC1CCCN(CCCNC(=O)c2coc3nc4ccccc4nc23)C1 (stereo not given),15,140*,+,
COc1ccc(C(=O)Nc2oc(-c3ccccc3)c(-c3ccccc3)c2C#N)cc1,/,-18,/,
Cc1cccc(C)c1NC(=O)CSc1nnc(-c2ccco2)c(-c2ccco2)n1,/,0,/,
CCOC(=O)C(O)(C1C(=O)CC(C)(C)CC1=O)C(F)(F)F (stereo not given),-7,1,/,
COC(=O)c1cc(Cl)c(NC(=O)/C=C/c2ccc(Cl)cc2Cl)cc1OC,/,62*,+,
O=C(Nc1ccc2oc(-c3ccc4ccccc4c3)nc2c1)c1ccc2c(c1)OCCO2,/,36*,+,
c1c2c(cc3sc(N4CCCCC4)nc13)OCO2,9,/,/,
NC(=O)c1ccccc1Nc1nc(NCCO)nc(N2CCCC2)n1,/,-9,/,
CC(=O)Oc1ccc2c(=O)c(-c3ccccc3)c(C)oc2c1,/,80*,+,
COc1ccc(S(=O)(=O)N(CC(=O)N/N=C/c2cccs2)c2cc(C)cc(C)c2)cc1OC,/,1,/,
CCn1c2ccccc2c2nnc(SCCCn3c(=O)[nH]c4ccccc43)nc21,-67,82*,i,
CCc1ccc(-c2cc(C(F)(F)F)n3nc(C(=O)Nc4c(C)nn(Cc5ccccc5C)c4C)cc3n2)s1,/,-27,/,
COc1ccc(NC(=O)CCNS(=O)(=O)c2ccc(Br)s2)cc1,/,-14,/,
COCCCn1c2nc3ccccc3nc2c2c(=O)n(Cc3ccc(Cl)cc3)cnc21,18,21,/,
CCc1cc(=O)oc2c(CN3CCN(C)CC3)c(O)c(Cl)cc12,-2,126*,+,
COc1ccc(OC)c(NC(=O)Cc2coc3ccc4ccccc4c23)c1,/,11,/,
COc1cc(-c2nn3c(-c4ccccc4)nnc3s2)cc(OC)c1OC,-6,15,/,
COc1ccc(C2/C(=C(\O)c3cccc(OC)c3)C(=O)C(=O)N2c2ccccn2)cc1 (stereo not given),/,4,/,
NC(=O)c1ccc(-c2ncc(-c3ccccc3)o2)cc1,-20,73*,+,
SMILES,HIV RNase H inh-1,RmlCD inh mix,RmlCD artifact,others
COc1ccc(-c2oc3ncn4nc(COc5ccccc5)nc4c3c2-c2ccc(OC)cc2)cc1,36,117*,+,
FC(F)(F)c1ccc(CN2C[C@@H]3C(c4ccc(Cl)nc4)C4(c5ccccc5)CC3(C4)[C@H]2c2ccccc2)cc1 (stereo not given in full),/,-9,/,
CCC1OC23CCCCC2C(C#N)(C(=N)O3)C1(C#N)C#N (stereo not given),/,-4,/,
COCCN(CCOC)C(=O)c1cc2c(=O)n3ccccc3nc2s1,7,115*,+,
COc1ccc(OC)c(/C=N/NC(=O)CC2C(=O)NN=C2C)c1 (stereo not given),/,54*,+,
CC1(C)Cc2nc(NCCCO)c(C#N)cc2CO1,-12,44*,+,
O=C(c1ccc(F)cc1)n1ccc(-c2cnc(-c3ccccc3)s2)n1,/,80*,+,
O=c1c2ccccc2sn1-c1cc(S(=O)(=O)N2CCOCC2)ccc1N1CCCC1,/,-7,/,
O=C(CSc1nnnn1C1CCCCC1)NCc1ccccc1,/,5,/,
O=C(NCc1ccco1)c1ccc2nc3sc4c(c3c(=O)n2c1)CCCC4,18,46*,+,
N#CCCn1nc(-c2ccccc2)cc1Nc1ccccc1NC(=O)c1cccs1,0,-16,/,
COc1ccc2[nH]c(=O)c(CN(Cc3nnnn3Cc3ccco3)C3CCCCC3)cc2c1,33,31,/,
CCc1cc(=O)oc2cc(OC(C)=O)cc(OC(C)=O)c12,-5,/,+,
Cc1cccc(-c2nc(CN3CCCC(C(=O)NC4CCCCCC4)C3)c(C)o2)c1 (stereo not given),6,3,/,
Clc1ccc(Cl)c(-c2nn3c(Cn4cnc5ccccc54)nnc3s2)c1,-30,9,/,
CC1CCCCN1CC(=O)Nc1sc2c(c1C#N)CCC2 (stereo not given),9,5,/,
CN(C)c1ccc(NC(=O)CSc2nc3c(c(=O)[nH]2)CCCC3)cc1,-2,21,/,
CCOc1cc(/C=N/n2cnnc2)ccc1O,-4,7,/,
Cc1ccc(S(=O)(=O)N[C@H](C(=O)Oc2ccc3c(C(F)(F)F)cc(=O)oc3c2)c2ccccc2)cc1,/,101*,+,
